Assay results as given in PubChem BioAssay (NCI).
The panel holds about 83,000 compounds, 20% with a hit somewhere; the sample as a whole holds those more often.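 The endpoint reported here, percent growth, reads 100 for growth as untreated, 0 for no net growth and -100 for all cells dead.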 Active and inactive are the calls of the source. The calls were made as follows: active = growth percent below 10; inactive = the rest.

Each molecule was assayed on SNB-19 CNS (assay: NCI-60 one-dose screen, 48 h (100 = growth as untreated, 0 = no growth, -100 = all killed)). Conditions: 10 µM unless noted.

SMILES	growth
Cn1ccnc1C(=O)C(=O)Nc1ccc(CC(=O)Nc2ccccc2)cc1	96.5% (inactive)
C=CCc1c(O)c(C(=O)/C=C/c2ccc(Cl)cc2)c(OC)c2ccoc12	63.2% (inactive)
C=C(CNCCc1ccc(O)cc1)[C@@H]1CC[C@]2(CO)CC[C@]3(C)[C@H](CC[C@@H]4[C@@]5(C)CCC(NCCO)C(C)(C)[C@@H]5CC[C@]43C)[C@@H]12 (stereo not given in full)	-73.2% (active)
CCOC(=O)CNP(=O)(OC[C@@H](Cc1ccccc1)NC(=O)c1cc2ccccc2s1)Oc1ccccc1 (stereo not given in full)	87.7% (inactive)
COc1ccc(OC)c(C(=O)/C=C/c2cc3c(c(OC)c2OC)OCO3)c1	71.5% (inactive)
C=C(C)[C@@H]1CC[C@]2(C)[C@H](CC=C3[C@@H]4[C@H](C)[C@@H](C)CC[C@]4(CO)CC[C@]32C)[C@@]1(C)CCCN	72.3% (inactive)
O=C1/C(=C/c2ccc(F)cc2)COc2ccc(O)cc21	90.4% (inactive)
CN(CCn1sc(=O)n(Cc2ccccc2)c1=O)Cc1ccc2c(Cl)cc(Cl)c(O)c2n1	39.7% (inactive)
CCN(CC)CCOc1ccc(C(=C(C)c2ccc(Cl)cc2)c2ccc(OCCN(CC)CC)cc2)cc1	-81.8% (active)
CC(=O)OC[C@]12CCC(C)(C)C[C@H]1[C@@]1(O)[C@H](O)C[C@@H]3[C@@]4(C)CCCNC(C)(C)[C@@H]4CC[C@@]3(C)[C@]1(C)CC2	97.4% (inactive)
Cc1ccc(CNc2ccc(Cl)cc2NCc2ccc(C)c(O)c2)cc1O	29.5% (inactive)
COc1ccc(C(=O)C2C(c3ccc(OC)cc3)CN(C)C23C(=O)Nc2ccccc23)cc1 (stereo not given)	86% (inactive)
O=C(O)CCCN1C(=O)/C(=C/C(Cl)=C/c2ccccc2)SC1=S	37.4% (inactive)
O=C1/C(=C/c2ccc(Cl)cc2)COc2ccc(O)c(O)c21	24.9% (inactive)
COc1cc(CNC(=O)/C=C/C=C/c2ccc3c(c2)OCO3)ccc1OCc1cn(-c2ccc(C)c(C)c2)nn1	79.5% (inactive)

Each molecule was assayed on U251 CNS in the same assay as above. Conditions: 10 µM unless noted.

SMILES	growth
CS(=O)(=O)Nc1cc(-c2ccc3ncnc(Nc4ccc5c(cnn5Cc5ccccn5)c4)c3c2)cnc1Cl	81.5% (inactive)
CO[C@H]1/C=C(/C)CCC[C@H](C)[C@H](O)[C@@H](C)C(=O)C(C)(C)[C@@H](O)CC(=O)O[C@@H]1/C(C)=C/c1csc(C)n1	15.4% (inactive)
COc1ccc2nc3ccc(OC)cc3c(SCCCN)c2c1	82.7% (inactive)
CCCCCCCCCCCCCCCC(N)c1ccccc1 (stereo not given)	-93.2% (active)
CC1=C(Nc2ccc(N3CCN(C)CC3)cc2)C(=O)c2cncnc2C1=O	83.6% (inactive)
CN(C)c1ccc(/C=C/C(=O)c2ccc(-n3cc(CN4CCN(c5cc6c(cc5F)c(=O)c(C(=O)O)cn6C5CC5)CC4)nn3)cc2)cc1	16.5% (inactive)
CCN(CC)c1nc(SCc2ccccc2Cl)ncc1C	92.6% (inactive)
CCN1CCN(Cc2cn(CC(=O)Nc3ccc4c(ccn4Cc4ccccc4)c3)nn2)CC1	96.6% (inactive)
O=C(O)[C@@H]1c2ccccc2-c2ccccc2[C@H]1C(=O)O	106% (inactive)
O=C1CC(N2C(=O)/C(=C/C(Cl)=C\c3ccc([N+](=O)[O-])cc3)SC2=S)C(=O)N1c1ccc(Cl)cc1 (stereo not given)	1.45% (active)
CCc1ccc(Oc2cn[nH]c2-c2ccc(OCCc3ccc(F)cc3)cc2O)cc1	53.5% (inactive)
CC1(C)CCC(S(=O)(=O)c2ccc3c(c2)/C(=N\O)c2cc(S(=O)(=O)N4CCC(O)(c5cccc(C(F)(F)F)c5)CC4)ccc2-3)CC1	-98.6% (active)
Cc1cc(Cl)ccc1Nc1nc(C(F)(F)F)ccc1C(=O)N/N=C/c1ccc([N+](=O)[O-])cc1	-13.9% (active)
CCOC(=O)c1[nH]c(=O)c2c(C)nc(-c3ccccc3)cc2c1O	117% (inactive)
Oc1ccc(CN2CCC(N3CCCCC3)CC2)c2cccnc12	17.6% (inactive)
COc1cccc([C@H]2c3[nH]c4ccccc4c3C[C@H]3C(=O)N(CCCCCCC(=O)NO)CC(=O)N23)c1	61.5% (inactive)
C=CC(=O)NCc1ccc(Nc2nccc(-c3ccc(N4CCCC4)c(C#N)c3)n2)cc1	38.1% (inactive)
CC1=C(C(=O)OC(C)C)C(c2ccc3c(c2)OCO3)NC(=S)N1 (stereo not given)	102% (inactive)
CCOC(=O)Cn1c(O)c(N=Nc2ccc(S(N)(=O)=O)cc2)c2cc(Br)ccc21	86.2% (inactive)
O=C(Cn1c2c(c3ccccc31)CCCC2)Nc1ccc(-c2nc3ccccc3s2)cc1	96.9% (inactive)

SMILES	growth
COC(C(=O)[C@@H](O)[C@@H](C)O)[C@@H]1Cc2cc3cc(O[C@H]4C[C@@H](O[C@H]5C[C@@H](O)[C@H](O)C(C)O5)[C@H](O)C(C)O4)c(C)c(O)c3c(O)c2C(=O)[C@H]1O[C@H]1C[C@@H](O[C@H]2C[C@@H](O[C@H]3C[C@@H](O)[C@H](OC)C(C)O3)[C@@H](O)C(C)O2)[C@H](O)C(C)O1 (stereo not given in full)	2.99% (active)
CCCCCCCCn1ccc2cc(NC(=O)CN3CCN(c4nc(C)cc(Cl)n4)CC3)ccc21	92.8% (inactive)
COc1ccc(/C=N/NC(=O)CCN2c3ccccc3Sc3ccccc32)cc1	91.5% (inactive)
CNC(=O)c1cc(Oc2ccc3c(c2)sc2nc(-c4cc(OC)c(OC)c(OC)c4)cn23)ccn1	61.9% (inactive)
CCCCCCNC(=O)Oc1ccc(/C(=C(/C)Cc2ccc(OC)cc2)c2ccc(OCCCN(C)C)cc2)cc1	-46.7% (active)
Cn1ccnc1C(=O)C(=O)Nc1ccc(CC(=O)Nc2ccccc2)cc1	108% (inactive)
C=CCc1c(O)c(C(=O)/C=C/c2ccc(Cl)cc2)c(OC)c2ccoc12	37.7% (inactive)
C=C(CNCCc1ccc(O)cc1)[C@@H]1CC[C@]2(CO)CC[C@]3(C)[C@H](CC[C@@H]4[C@@]5(C)CCC(NCCO)C(C)(C)[C@@H]5CC[C@]43C)[C@@H]12 (stereo not given in full)	-83.7% (active)
CCOC(=O)CNP(=O)(OC[C@@H](Cc1ccccc1)NC(=O)c1cc2ccccc2s1)Oc1ccccc1 (stereo not given in full)	66.5% (inactive)
COc1ccc(OC)c(C(=O)/C=C/c2cc3c(c(OC)c2OC)OCO3)c1	50.4% (inactive)
C=C(C)[C@@H]1CC[C@]2(C)[C@H](CC=C3[C@@H]4[C@H](C)[C@@H](C)CC[C@]4(CO)CC[C@]32C)[C@@]1(C)CCCN	-74.3% (active)
O=C1/C(=C/c2ccc(F)cc2)COc2ccc(O)cc21	60.8% (inactive)
CN(CCn1sc(=O)n(Cc2ccccc2)c1=O)Cc1ccc2c(Cl)cc(Cl)c(O)c2n1	27% (inactive)
CCN(CC)CCOc1ccc(C(=C(C)c2ccc(Cl)cc2)c2ccc(OCCN(CC)CC)cc2)cc1	-81.6% (active)
CC(=O)OC[C@]12CCC(C)(C)C[C@H]1[C@@]1(O)[C@H](O)C[C@@H]3[C@@]4(C)CCCNC(C)(C)[C@@H]4CC[C@@]3(C)[C@]1(C)CC2	107% (inactive)
Cc1ccc(CNc2ccc(Cl)cc2NCc2ccc(C)c(O)c2)cc1O	21.9% (inactive)
COc1ccc(C(=O)C2C(c3ccc(OC)cc3)CN(C)C23C(=O)Nc2ccccc23)cc1 (stereo not given)	92.9% (inactive)
O=C(O)CCCN1C(=O)/C(=C/C(Cl)=C/c2ccccc2)SC1=S	21% (inactive)
O=C1/C(=C/c2ccc(Cl)cc2)COc2ccc(O)c(O)c21	-57% (active)
COc1cc(CNC(=O)/C=C/C=C/c2ccc3c(c2)OCO3)ccc1OCc1cn(-c2ccc(C)c(C)c2)nn1	86.3% (inactive)
